Screening data: PubChem, The Scripps Research Institute Molecular Screening Center
Sampled rows, rich in hits. Any-hit rate of the full collection: about 2%.
LEDGF integ inh: blocks HIV-1 LEDGF/p75-dependent DNA integration; TR-FRET IN-LEDGF/p75 DNA integration, Eu/Cy5; inhibition, % at 3.7 µM; actives 0.64% (n = 370,000);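 active = inhibition above the screen-wide mean plus 3 SD, cut at about 13% in these data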;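 note: signal is the Cy5 over europium emission ratio at 671 and 618 nm; 0% = plate median of compound wells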
MBD2 DNA inh: blocks human MBD2 binding to methylated DNA | inhibition, % at 4.4 µM | actives 0.31% (n = 370,000) | Q9UBB5 | TR-FRET, MBD2 binding to methylated oligonucleotide; in the data active = inhibition above about 13%
Rin1 Abl inh: inhibitors of human Rin1-Abl protein interaction; P00519+Q13671; TR-FRET Rin1/Abl binding, biochemical; inhibition, % at 7.35 µM; actives 0.4% (n = 360,000); AID 588664; in the data active = inhibition above about 5%, passing the limit was not always enough
UHRF1 MBD2 ctr: human UHRF1 methylated DNA binding inhibitors; Q96T88; UHRF1 binding to methylated oligo, TR-FRET; inhibition, % at 4.4 µM; actives 0.75% (n = 370,000); in the data active = inhibition above about 21%;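 note: UHRF1 SRA domain binding a hemimethylated CpG hairpin DNA probe; 0% = median of test compound wells and 100% = reference inhibitor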
TCR-CD3 inh: inhibitors of human TCR-CD3 interaction; TAMRA-labeled TCR probe fluorescence, biochemical; actives 0.37% (n = 360,000); inhibition, % at 9.4 µM; AID 651800;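 note: recombinant mutant TCR 2C K166C tagged with TAMRA read by polarization; 0% = receptor in buffer alone and 100% = receptor with positive control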
BSA probe FL: interferes with TAMRA-BSA probe, flagging TCR-CD3 hits | inhibition, % at 9.4 µM | shares compounds with TCR-CD3 inh | actives 10% (n = 1,200) | TAMRA-labeled BSA probe fluorescence counterscreen; in the data active = inhibition above about 23%;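 note: 0% = buffer low control and 100% = reference high control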
TCR-CD3 inh conf: TCR-CD3 interaction inhibition, confirmation; shares compounds with TCR-CD3 inh; TAMRA-labeled TCR probe fluorescence binding assay; inhibition, % at 9.4 µM; actives 48% (n = 1,200); AID 652036
The depositor's hits bear a star; · = no result shown. Cut-off read from the data, not from the text of the source, unless noted: active = inhibition above about 19%; inactive = the rest.

SMILES	LEDGF integ inh	MBD2 DNA inh	Rin1 Abl inh	UHRF1 MBD2 ctr	TCR-CD3 inh	BSA probe FL	TCR-CD3 inh conf
CC(OC(=O)c1ccc(NC(=O)CC#N)cc1)C(=O)NC(c1ccccc1)c1ccccc1 (stereo not drawn)	3	-3	-3	-4	29*	4	1
CSc1ccccc1NC(=O)CN(C)C(=O)Cc1c[nH]c2ccccc12	2	-1	2	-1	5	·	·
C[C@H]1CN([C@@H](C)CO)C(=O)Cc2cc(NC(=O)CCN3CCOCC3)ccc2O[C@@H]1CN(C)Cc1ccc(Oc2ccccc2)cc1	-3	2	-4	13	6	·	·
O=S(=O)(c1ccc(Cl)nc1)N1CCCc2ccccc21	-1	6	-1	0	-5	·	·
O=C(O)c1ccc(/C=N/O)cc1	-4	3	-3	4	19*	1	1
Nc1ccc(O)c2c1C(=O)c1ccccc1C2=O	5	12	-10	19	43*	24*	27*
CC(C)S(=O)(=O)N1CCCC(C(=O)c2cccc(Cl)c2)C1 (stereo not drawn)	-4	-3	0	3	-7	·	·
C/C(=N\NC(=O)c1cc(O)ccc1O)c1cccc(NC(=O)c2cccc(Cl)c2)c1	55*	-6	4	20	43*	-13	15
CN(C)S(=O)(=O)c1cccc(NC(=O)COC(=O)c2cc(-c3cccc(Br)c3)nc3ccccc23)c1	-3	4	-4	2	83*	21	56*
CN(C(=O)c1ccc(NC(=O)Cc2cccc(NC(=O)C3CCN(C(=O)C4CCC4)CC3)c2)cc1)C1CCCC1	0	-6	-1	-4	-4	·	·
Cc1cnc(C(=O)OCc2nc3ccsc3c(=O)[nH]2)cn1	3	-4	4	-3	28*	-13	16
O=C(N/N=C/c1ccc(O)cc1O)c1ccc(CN2C(=O)c3cccc4cccc2c34)cc1	5	4	-4	6	27*	-35	30*
O=C1NNC(=O)C1c1ccccc1	10	6	0	1	35*	1	9
Cc1ccc(S(=O)(=O)N2[C@H](CC(=O)c3cccs3)OC[C@@H]2C)cc1	3	0	·	2	6	·	·
COc1ccc(N2CC(C(=O)N3CCCC(C)C3)CC2=O)cc1 (stereo not drawn)	2	4	-2	0	142*	0	0
Cc1ccc(CNC(=O)C2CCN(S(=O)(=O)c3c(C)noc3/C=C/c3ccco3)CC2)cc1	6	-2	4	0	-9	·	·
CCN(CC)S(=O)(=O)c1ccc(NC(=O)C2c3ccccc3Oc3ccccc32)cc1	-1	-4	1	-1	45*	0	2
COc1cccc(-c2cc3nc(NCCCN(C)C)n(C)c(=O)c3s2)c1	6	-4	-6	2	-13	·	·
NNC(=O)c1nc[nH]c1C(=O)Nc1ccccn1	10	-1	3	0	38*	2	25*
O=C1CC(N(O)c2ccccc2)C(=O)N1c1cc(Cl)cc(Cl)c1 (stereo not drawn)	2	-2	3	-9	25*	3	3
Cc1ccc(S(=O)(=O)Nc2ccc3c4c(cccc24)CC3)c(C)c1	1	2	-1	2	-5	·	·
CCN(CC)CCC(c1cc(OC)c(OC)c(OC)c1)c1c(OC)cc(OC)c2ccc(=O)oc12 (stereo not drawn)	-1	2	0	3	96*	7	0
C[C@H]1COc2cc(Br)ccc2S(=O)(=O)N1Cc1cn(Cc2ccc(C(F)(F)F)cc2)nn1	-2	2	·	-3	·	·	·
CN(C)c1ccc(N=Nc2ccc(S(N)(=O)=O)cc2)cc1	-1	-9	-9	0	-3	·	·
Cc1ccc2oc(-c3ccccc3)nc2c1	0	-5	4	-2	-7	·	·
SMILES	LEDGF integ inh	MBD2 DNA inh	Rin1 Abl inh	UHRF1 MBD2 ctr	TCR-CD3 inh	BSA probe FL	TCR-CD3 inh conf
O=C(Nc1ccc(Cl)c(Cl)c1)c1cccc(S(=O)(=O)NCc2cccnc2)c1	2	1	0	-2	33*	2	10
COCCN1Cc2cc(C(=O)OC)c3c(c2C1=O)c1cc(F)ccc1n3C(=O)c1ccccc1	0	-5	·	-2	5	·	·
COc1ccccc1C(=O)NCCC(=O)NNC(=O)c1ccccc1O	-18	0	-2	7	45*	-16	30*
Cc1oc2cc([N+](=O)[O-])c(O)c([N+](=O)[O-])c2c1C(=O)c1ccc(Cl)cc1	10	-10	-2	-6	-1	·	·
CC(C)[C@H](NC(=O)c1ccco1)C(=O)OCC(=O)c1ccc2c(c1)NC(=O)CO2	0	4	2	1	118*	2	3
CN(CC(=O)Nc1ccc(F)cc1)C(=O)c1cn(-c2ccccc2)nc1-c1cccs1	-2	3	-2	-1	-7	·	·
COc1ccc2c(c1)O/C(=C\c1ccco1)C2=O	2	-4	-2	-6	10	·	·
COC(=O)c1cc2c(c3c4cc(C)ccc4n(S(=O)(=O)c4ccc(C)cc4)c13)C(=O)N(Cc1ccccc1OC)C2	-1	3	·	-1	-1	·	·
COc1ccc(C(=O)NCC(=O)OCC(=O)Nc2sccc2C#N)cc1OC	2	0	1	0	11	·	·
COc1ccccc1C(=O)NNC(=O)c1ccc(NC(=O)CC(C)C)cc1	-3	3	-1	1	31*	1	32*
CCOc1ccc(S(=O)(=O)Nc2ccccc2C(=O)N2CCOCC2)cc1	1	-2	2	0	2	·	·
COc1ccc(-c2nc(CS(=O)CC(=O)NCc3ccc(Cl)cc3)c(C)o2)cc1OC (stereo not drawn)	1	1	-3	-1	9	·	·
Cc1cc(Oc2cccnc2)ccc1NC(=O)Cc1c(C)[nH]c2ccccc12	-2	1	·	-2	-1	·	·
CN(C(=O)[C@H]1O[C@@H](n2cnc(C(N)=O)n2)[C@H](O)[C@@H]1O)c1ccccc1	-6	-1	·	1	3	·	·
O=C(NNC(=O)c1nn(-c2ccc(F)cc2)ccc1=O)Nc1cccc(Cl)c1	0	4	0	-2	34*	-14	26*
COc1ccc(CCNC(=O)C2CC(O)CN2S(=O)(=O)c2ccc(Cl)cc2)cc1OC (stereo not drawn)	-3	0	4	2	0	·	·
CCN(CC)c1ccc2nc3ccc(N)cc3[n+](-c3ccccc3)c2c1	-8	-10	-52	-11	124*	121*	97*
COc1cc(O)c2c(c1)OC(c1ccc(O)cc1)CC2=O (stereo not drawn)	7	-4	-2	-3	8	·	·
O=C(COc1ccc(F)cc1)N1CCCc2ccccc21	3	4	3	-2	-2	·	·
O=C(O)/C=C\C(=O)Nc1ccc(N2CCN(c3ccc(Cl)c(Cl)c3)CC2)cc1	1	-2	2	-4	30*	-3	0
CCc1ccc(N2CC(C(=O)OCc3nc4ccsc4c(=O)[nH]3)CC2=O)cc1 (stereo not drawn)	13	-2	3	-2	27*	-11	12
